Data on nine compounds can be found in PubChem BioAssay (NCI).

Test systems include NCI-H23 lung; NCI-H226 lung; NCI-H322M lung; HOP-62 NSCLC; NCI-H460 lung; HOP-92 NSCLC; NCI-H522 lung; A549/ATCC NSCLC; 786-0 renal; COLO 205 colon; DU-145 prostate; K-562 leukemia; MALME-3M melanoma; MDA-MB-231 breast; SF-268 CNS; SF-295 CNS; SF-539 CNS; UACC-257 melanoma; M14 melanoma; RXF 393 renal.
Common to all, as to test: NCI-60 one-dose screen, 48 h (100 = growth as untreated, 0 = no growth, -100 = all killed)
Holding throughout (settings): 10 µM unless noted

About 83,000 compounds went through this panel and 20% of them were active in at least one assay; those are over-represented in the sample as a whole.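 Cell lines were cultured in 96-well plates, exposed to a single compound concentration, and assessed for percent growth 48 hours later.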 A number with no mark means an inactive call. Active and inactive are the calls of the source. Rule for the calls: active = growth percent below 10; inactive = the rest.

As to `COc1ccccc1/C=C1\COc2ccc(-c3ccccc3)cc2C1=O`, the growth in the assay with NCI-H23 lung was 68%; in the assay on NCI-H226 lung it was 88.4%; in the assay with NCI-H322M lung, 80%; in the assay on HOP-62 NSCLC, -55.3% (active); with NCI-H460 lung, 12.2%; in the assay with HOP-92 NSCLC it was 49.3%. For the same compound, the growth was 51.9% in the assay with NCI-H522 lung; 37.8% in the assay on A549/ATCC NSCLC; -49.2% (active) in the assay with 786-0 renal; 9.86% (active) in the assay on COLO 205 colon; 7.94% (active) with DU-145 prostate; 3.54% (active) with K-562 leukemia. Besides, the growth with MALME-3M melanoma was 73.7%; with MDA-MB-231 breast, 43.8%; in the assay on SF-268 CNS, 22.1%; in the assay on SF-295 CNS, 22.2%; in the assay with SF-539 CNS, 30.5%; in the assay on UACC-257 melanoma, 56.9%. The growth in the assay on M14 melanoma was 17.4%.
On to `COc1ccc(/C=C/c2n[nH]c3ccc(N4CCOC4=O)cc23)cc1`, for which the growth with NCI-H23 lung was 12.4%; in the assay on NCI-H226 lung it was 6.06% (active); with NCI-H322M lung it was 8.47% (active); in the assay on HOP-62 NSCLC it was -1.37% (active); with NCI-H460 lung, 1.61% (active); in the assay with HOP-92 NSCLC it was -8.15% (active). The growth was 51.3% in the assay with NCI-H522 lung; 1.87% (active) in the assay with A549/ATCC NSCLC; 11.3% with 786-0 renal; -17.4% (active) with COLO 205 colon; 14.7% in the assay with DU-145 prostate; 59.9% in the assay on MALME-3M melanoma. In addition, the growth in the assay with MDA-MB-231 breast was 14.6%; with SF-268 CNS, 13%; in the assay with SF-295 CNS it was 32.8%; with SF-539 CNS it was -1.43% (active); in the assay on UACC-257 melanoma it was 38.4%; with M14 melanoma it was 26.9%.
As to `c1ccc(C2CC(c3cccc(Nc4ccncc4)c3)=NN2c2ccccc2)cc1` (stereo not given), the growth in the assay with NCI-H23 lung was 85.8%; in the assay with NCI-H226 lung, 96.1%; in the assay with NCI-H322M lung, 82.5%; with HOP-62 NSCLC, 71.1%; in the assay with NCI-H460 lung it was -41.9% (active); with HOP-92 NSCLC, 55.5%. Also, the growth is 89.1% in the assay with NCI-H522 lung; 50.9% in the assay with A549/ATCC NSCLC; 68.4% in the assay with 786-0 renal; -58% (active) in the assay on COLO 205 colon; 67.7% with DU-145 prostate; 0.756% (active) in the assay on K-562 leukemia. Besides, the growth in the assay with MALME-3M melanoma was -12.1% (active); in the assay on MDA-MB-231 breast, 75.3%; in the assay on SF-268 CNS, 86.6%; with SF-295 CNS it was 78.6%; in the assay on SF-539 CNS, 78.1%; in the assay on UACC-257 melanoma it was 34%. The growth in the assay with M14 melanoma was -57.4% (active).
For `CS(=O)(=O)Nc1cc(-c2ccc3ncnc(Nc4ccc5[nH]ncc5c4)c3c2)cnc1Cl`, the growth in the assay on NCI-H23 lung was 86%; in the assay on NCI-H226 lung, 75%; in the assay with NCI-H322M lung, 74.1%; with HOP-62 NSCLC, 55.2%; with NCI-H460 lung, 94.1%; with HOP-92 NSCLC, 0.913% (active). The growth is 60.6% in the assay on NCI-H522 lung; 91.8% in the assay on A549/ATCC NSCLC; 79.6% with 786-0 renal; 81.7% with COLO 205 colon; 82.4% in the assay with DU-145 prostate; 90.1% in the assay with K-562 leukemia. Also, the growth in the assay on MALME-3M melanoma is 60.9%; in the assay on MDA-MB-231 breast, 79.5%; in the assay on SF-268 CNS it was 53.8%; with SF-295 CNS, 88%; in the assay with SF-539 CNS, 67.7%; with UACC-257 melanoma, 35.4%. Besides, the growth with M14 melanoma was 80.8%.
Turning to `CCC(C)N(CCNc1cc(OC)cc2cccnc12)CCC(C)C` (stereo not given), the growth is 71.7% in the assay on NCI-H23 lung; 88% in the assay on NCI-H226 lung; 111% in the assay with NCI-H322M lung; 62.4% in the assay on HOP-62 NSCLC; 78.3% in the assay with NCI-H460 lung; 87.9% in the assay with HOP-92 NSCLC. In addition, the growth in the assay on NCI-H522 lung was 50%; in the assay with A549/ATCC NSCLC, 61.6%; in the assay with 786-0 renal, 95.7%; in the assay with COLO 205 colon it was 68.3%; in the assay with DU-145 prostate, 95.6%; in the assay with K-562 leukemia, 83.2%. Moreover, the growth in the assay on MALME-3M melanoma is 121%; in the assay with MDA-MB-231 breast, 84.5%; in the assay with SF-268 CNS, 78.6%; in the assay on SF-295 CNS it was 97%; in the assay with SF-539 CNS, 101%; in the assay on UACC-257 melanoma, 87.3%. In the assay with M14 melanoma, the growth is 82.4%.
Turning to `Cc1ccccc1-c1cc(Cc2ccc(F)cc2)c(=O)[nH]n1`, the growth is 98.3% in the assay on NCI-H23 lung; 105% in the assay on NCI-H226 lung; 94.3% in the assay with NCI-H322M lung; 95% in the assay with HOP-62 NSCLC; 107% with NCI-H460 lung; 99.8% in the assay on HOP-92 NSCLC. Also, the growth with NCI-H522 lung is 95.1%; with A549/ATCC NSCLC, 33.4%; in the assay with 786-0 renal it was 111%; with COLO 205 colon it was 108%; in the assay on DU-145 prostate, 130%; with K-562 leukemia, 84.8%. The growth in the assay with MALME-3M melanoma was 88%; in the assay on MDA-MB-231 breast, 109%; in the assay with SF-268 CNS, 94.6%; in the assay on SF-295 CNS it was 123%; in the assay with SF-539 CNS it was 94.2%; in the assay on UACC-257 melanoma it was 137%. Besides, in the assay with M14 melanoma, the growth was 118%.
Take `CCOC(=O)Oc1c(OC)cc(C(=O)O[C@@H]2C[C@@H]3CN4CCc5c([nH]c6cc(OC)ccc56)[C@H]4C[C@@H]3[C@H](C(=O)OC)[C@H]2OC)cc1OC`: the growth with NCI-H23 lung is 74.9%; in the assay with NCI-H226 lung it was 102%; in the assay on NCI-H322M lung it was 102%; in the assay on HOP-62 NSCLC, 97.9%; in the assay with NCI-H460 lung, 40.9%; in the assay with HOP-92 NSCLC it was 19%. In addition, the growth in the assay with NCI-H522 lung was 73.8%; in the assay with A549/ATCC NSCLC, 41.8%; in the assay on 786-0 renal it was 78.7%; with COLO 205 colon it was 88.9%; with DU-145 prostate, 81.5%; in the assay with MALME-3M melanoma, 58.9%. Besides, the growth in the assay on MDA-MB-231 breast is 43.2%; with RXF 393 renal, 89.8%; in the assay on SF-268 CNS, 75.2%; in the assay with SF-295 CNS, 74.3%; with SF-539 CNS, 79.9%; in the assay on UACC-257 melanoma, 94%. In addition, in the assay on M14 melanoma, the growth was 72.1%.
Turning to `COc1cc2nc(Cc3ccc(C)cc3)[nH]c(=O)c2cc1OC`, the growth was 105% in the assay with NCI-H23 lung; 95.9% in the assay with NCI-H226 lung; 236% in the assay with NCI-H322M lung; 104% in the assay with HOP-62 NSCLC; 107% in the assay with NCI-H460 lung; 69.1% in the assay on HOP-92 NSCLC. The growth in the assay on NCI-H522 lung is 92.8%; in the assay on A549/ATCC NSCLC, 49.3%; with 786-0 renal it was 103%; in the assay on COLO 205 colon, 123%; in the assay with DU-145 prostate, 100%; with K-562 leukemia, 94.3%. In addition, the growth with MALME-3M melanoma was 277%; with MDA-MB-231 breast, 98.8%; in the assay on SF-268 CNS, 105%; with SF-295 CNS, 121%; in the assay with SF-539 CNS, 104%; in the assay with UACC-257 melanoma, 105%. In addition, the growth in the assay with M14 melanoma is 113%.
On to `COc1ccc(Cc2nc3cc(OC)c(OC)cc3c(=O)[nH]2)cc1`, for which the growth was 59.6% in the assay with NCI-H23 lung; 98% in the assay with NCI-H226 lung; 167% in the assay with NCI-H322M lung; 140% in the assay on HOP-62 NSCLC; 89.4% in the assay with NCI-H460 lung; 108% with HOP-92 NSCLC. Further, the growth in the assay on NCI-H522 lung is 52.1%; in the assay on A549/ATCC NSCLC it was -5.67% (active); in the assay on 786-0 renal, 86.9%; in the assay on COLO 205 colon, 68.5%; in the assay on DU-145 prostate it was 39.5%; in the assay on K-562 leukemia it was 115%. The growth with MALME-3M melanoma was 273%; in the assay with MDA-MB-231 breast, 73.3%; with SF-268 CNS, 30.5%; with SF-295 CNS, 65.3%; in the assay with SF-539 CNS, 100%; in the assay on UACC-257 melanoma, 4.95% (active). For the same compound, the growth with M14 melanoma is 48.8%.
